Data on eight compounds can be found in PubChem BioAssay (NCI).

This is part of a sample that, as a whole, favours compounds with a hit. Of some 83,000 tested, about 20% had one in any assay.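 Negative percent growth values reflect cell death: -40 means 40% of the cells present at the start died, and -100 means all died.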 A number with no mark means an inactive call. Active and inactive are the calls of the source. The calls were made as follows: active = growth percent below 10; inactive = the rest.

What all share (assay): NCI-60 one-dose screen, 48 h (100 = growth as untreated, 0 = no growth, -100 = all killed)
Common to all, as to details: 10 µM

The test system of assay [1] is NCI-H23 lung.
The subject of assay [2] is NCI-H226 lung.
Assay [3] concerns NCI-H322M lung.
The test system of assay [4] is HOP-62 NSCLC.
Assay [5] deals with NCI-H460 lung.
Assay [6] concerns HOP-92 NSCLC.
Assay [7] has as its system NCI-H522 lung.
Assay [8] concerns A549/ATCC NSCLC.
Assay [9] relates to 786-0 renal.
Assay [10] relates to COLO 205 colon.
Assay [11] deals with DU-145 prostate.
In assay [12] the test system is K-562 leukemia.
For assay [13], the system named is MALME-3M melanoma.
For assay [14], the system named is MDA-MB-231 breast.
The subject of assay [15] is RXF 393 renal.
Assay [16] concerns SF-268 CNS.
Assay [17] has as its system SF-295 CNS.
For assay [18], the system named is SF-539 CNS.
Assay [19] relates to UACC-257 melanoma.
The subject of assay [20] is M14 melanoma.

Take `CC(=O)Nc1ccc(-n2cnc3cc(-c4ccc(O)cc4)ccc32)cc1F`: the growth is 49.2% in [1]; 9.75% (active) in assay [2]; 52% in assay [3]; 44.4% in [4]; 10.5% in [5]; 55.1% in assay [6]. For the same compound, the growth was -42.7% (active) in assay [7]; 33.8% in assay [8]; 32.4% in assay [9]; -11.4% (active) in assay [10]; 34% in assay [11]; 6.14% (active) in assay [12]. In addition, the growth in [13] is 65.6%; in assay [14], 34.7%; in [15], -0.397% (active); in assay [16], 40.6%; in assay [17], 2.75% (active); in assay [18], -5.18% (active). For the same compound, the results for the growth in assay [19] and in assay [20] were 59.8% and 35.5%, respectively.

For the compound `COc1ccc(-c2ccc(/C=N/NC(=O)c3[nH]c4ccc(Br)cc4c3-c3ccccc3)s2)cc1`, the growth in assay [1] was 68.8%; in assay [2], 105%; in [3], 92.3%; in assay [4] it was 96.1%; in [5], 27.7%; in assay [6], 120%. Moreover, the growth in assay [7] was 82.9%; in assay [8], 71.9%; in [9], 112%; in assay [10], 97.6%; in [11], 104%; in assay [12], 87.6%. Also, the growth in assay [13] is 115%; in assay [14], 59.5%; in [15], 74.2%; in assay [16] it was 60%; in assay [17] it was 71.6%; in [18], 71.7%. Besides, the growth in assay [19] and in assay [20] was 106% throughout.

With `O=C(Nc1nc2ccc([N+](=O)[O-])cc2s1)Nc1ccccc1I`, the growth in assay [1] is -6.9% (active); in assay [2] it was -7.84% (active); in assay [3], -0.431% (active); in assay [4], 7.62% (active); in assay [5] it was 6.36% (active); in assay [6], -28.1% (active). Also, the growth is -23.7% (active) in [7]; 3.05% (active) in assay [8]; 0.486% (active) in [9]; -94.2% (active) in assay [10]; 17.9% in assay [11]; 4.53% (active) in [12]. In addition, the growth in assay [13] was -5.11% (active); in assay [14] it was 0.0164% (active); in [15] it was -12.7% (active); in [16], 22%; in [17], -25.8% (active); in assay [18] it was -0.233% (active). Also, the results for the growth in [19] and in [20] were -17.8% (active) and 2.29% (active), respectively.

Turning to `CC(=O)Nc1ccc(-c2cn(-c3cccc(C(=O)Nc4cc(C(F)(F)F)cc(C(F)(F)F)c4)c3)nn2)cn1`, the growth in assay [1] is -68.6% (active); in assay [2], -68% (active); in assay [3], -15.6% (active); in assay [4] it was -61.1% (active); in [5], -71.6% (active); in [6], -52% (active). For the same compound, the growth in assay [7] was -11.2% (active); in assay [8] it was -26.1% (active); in assay [9], -42.8% (active); in assay [10], -62.2% (active); in [11], -47.5% (active); in assay [12], -66.1% (active). The growth was -48.3% (active) in assay [13]; -72.5% (active) in [14]; -69.4% (active) in assay [15]; -7.7% (active) in assay [16]; -89.1% (active) in [17]; -83.7% (active) in assay [18]. Moreover, the growth in assay [19] is -4.2% (active); in assay [20], 4.5% (active).

With `N#Cc1c(-c2ccc(F)cc2)nc(SCc2ccc(F)cc2)nc1N1CCOCC1`, the growth in assay [1] is 71.8%; in assay [2] it was 48.4%; in assay [3] it was 78.4%; in assay [4], 24.3%; in assay [5], 73.9%; in assay [6] it was 34.3%. Also, the growth in assay [7] is 55%; in assay [8] it was 69%; in assay [9], 24.7%; in assay [10], 97.7%; in assay [11], 77.8%; in assay [12], 83.8%. The growth was 58.6% in [13]; 50.5% in assay [14]; 41.6% in assay [15]; 43.4% in assay [16]; 36.9% in [17]; 49% in [18]. The growth in assay [19] was 77.1%; in assay [20], 92.2%.

`CC1=C(C(=O)OC(C)C)C(c2ccc(O)cc2)NC(=S)N1` (stereo not given): the growth in assay [1] was 98.8%; in [2], 99.2%; in assay [3], 102%; in assay [4], 104%; in [5], 124%; in assay [6] it was 112%. Also, the growth in assay [7] is 93.1%; in [8], 109%; in assay [9], 95.7%; in assay [10] it was 119%; in assay [11], 100%; in assay [12] it was 95.2%. For the same compound, the growth was 105% in assay [13]; 100% in assay [14]; 97.3% in assay [15]; 111% in assay [16]; 96.6% in [17]; 98.2% in assay [18]. In addition, the growth in [19] is 121%; in assay [20], 97%.

With `COc1cc2c(cc1OC)CN(CCCCOc1cc(O)c3c(=O)cc(-c4ccccc4)oc3c1)CC2`, the growth in assay [1] was 67.2%; in [2], 63.5%; in assay [3] it was 92.5%; in assay [4], 80.7%; in assay [5] it was 49.6%; in assay [6], 64.2%. In addition, the growth in [7] was 58.4%; in assay [8] it was 67.7%; in assay [9], 23.9%; in assay [10] it was -43.8% (active); in assay [11], 80.3%; in assay [12], -6.81% (active). For the same compound, the growth in [13] is -68.6% (active); in assay [14], 38.5%; in assay [15], 29.8%; in [16], 65.9%; in [17], 26.2%; in assay [18], 48.7%. Moreover, the growth was 5.33% (active) in assay [19] and -21% (active) in assay [20].

Turning to `Cc1nc(Nc2nc(C)c3ccc(OCCN4CCOCC4)cc3n2)[nH]c(=O)c1C`, the growth in assay [1] is -66.6% (active); in assay [2] it was -47.2% (active); in [3], -10.8% (active); in [4], -34.5% (active); in assay [5], 2.14% (active); in assay [6] it was 3.9% (active). Also, the growth in assay [7] is -52.3% (active); in assay [8] it was 6.61% (active); in [9], -25.1% (active); in [10], 0.287% (active); in [11], 14.9%; in assay [12], 14.1%. Besides, the growth was -69.8% (active) in assay [13]; -67.1% (active) in assay [14]; -78% (active) in [15]; 9.74% (active) in assay [16]; -29.3% (active) in assay [17]; -61.7% (active) in assay [18]. Besides, the results for the growth in assay [19] and in [20] were -14.9% (active) and 18%, respectively.
